Bioassay records deposited in PubChem by several laboratories.
NR3A LBD binder – modulators (binders) of human NR3A ligand-binding domain; NR3A LBD differential scanning fluorimetry, Tm shift; 0% = protein alone, 100% = glycine-bound protein; actives 2.5% (n = 340,000); Tm shift relative to glycine control, % at 25 µM;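 active = melting temperature shift of at least 10% of the positive control shift, at one fixed dose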
MPTP block – inhibitors of mitochondrial permeability transition pore. actives 1.4% (n = 360,000). isolated mouse mitochondria, Ca2+ swelling absorbance, 30 min. inhibition, % at 10 µM;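 active = inhibition of 50% or more, scaled per plate between neutral and stimulator controls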;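 also: 0% = DMSO wells given calcium and 100% = 1 mM EGTA wells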
CSC inhib – blocks cancer stem cells. cancer stem cell-like cells viability, luminescence. inhibition, % at 7.5 µM. AID 2717. actives 1.1% (n = 300,000); in the data active = inhibition above about 75%; tested in HMLE shEcad cells
Beta apoptosis – blocks beta cell apoptosis. AID 435005. protection from apoptosis, % (test concentration not listed). INS-1E cytokine-induced death, ATP luminescence, 48 h; percent of positive-control rescue, neutral wells zero. actives 0.8% (n = 300,000);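 active = Every replicate reaches about 75%, or at least half do and their mean reaches it too, limit read from the data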;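 also: 0% = cytokine-treated negative control wells and 100% = positive control rescue; higher means more ATP so stronger rescue from cytokine killing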
Mdm2-MdmX inh – inhibitors of human Mdm2/MdmX interaction; inhibition, % at 8 µM; actives 3% (n = 330,000); SaOS-2 split-luciferase Mdm2/MdmX complementation, luminescence;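 active = inhibition of at least 50% at 8 µM in the primary screen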
Gli-Sufu block – Gli-Sufu pathway antagonism. inhibition, % at 5 µM. Sufu-KO-LIGHT fibroblasts, Gli luciferase reporter luminescence. actives 0.74% (n = 340,000);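 active = inhibition above about 55%, limit read from the data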;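 also: 0% = DMSO-treated cells and 100% = wells with medium but no cells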
Gli-Sufu confirm – confirmation of Gli-SUFU pathway antagonists; shares compounds with Gli-Sufu block; Sufu-KO-LIGHT cells, Gli luciferase reporter, luminescence; inhibition, % at 5 µM; actives 40% (n = 2,500); AID 602428;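 active = mean inhibition at 5 µM reaching about 45%, limit read from the data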;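 also: plate controls were DMSO-treated cells for no effect and wells lacking cells for full effect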
Gli cytotox – cytotoxic in Gli-SUFU antagonist counter-screen. shares compounds with Gli-Sufu block. cytotoxicity, % at 5 µM. Sufu-KO-LIGHT cells cytotoxicity, ATP luminescence. actives 32% (n = 2,500);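 active = mean cytotoxicity at 5 µM above about 25%, limit read from the data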;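 also: cells exposed to compound overnight for roughly 16 to 18 hours; plate controls were DMSO wells with cells for no effect and medium without cells for full effect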
Wnt3a counter – counter-screen for Gli-SUFU antagonists: Wnt3a reporter inhibition. shares compounds with Gli-Sufu block. Wnt-LIGHT cells, Wnt3a-driven luciferase reporter, luminescence. inhibition, % at 6.25 µM. actives 20% (n = 2,500). AID 651995;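 active = mean inhibition above about 25%, limit read from the data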
* = called active by the depositor. Sampled rows, rich in hits. Any-hit rate of the full collection: about 6.6%.

For COc1cccc(NC(=S)N2CCC(Cc3ccccc3)CC2)c1 the results were NR3A LBD binder -25.7, MPTP block -0.7, CSC inhib 8.6, Beta apoptosis 3.9, Mdm2-MdmX inh 3.3, Gli-Sufu block 51.1, Gli-Sufu confirm 30.2, Gli cytotox 21.2 and Wnt3a counter -45.9.
Screening CS(=O)(=O)N(CC(=O)N1CCOCC1)c1ccc(Cl)cc1 returned NR3A LBD binder 3.6, MPTP block 0.1, CSC inhib -11.2, Beta apoptosis -1.5, Mdm2-MdmX inh 9.1, Gli-Sufu block 56.0*, Gli-Sufu confirm 19.7, Gli cytotox 2.5 and Wnt3a counter 5.0.
Nc1ccc2c(c1)C(=O)c1ccccc1C2=O was read as NR3A LBD binder 1.1, MPTP block 0.3, CSC inhib 7.9, Beta apoptosis 0.5, Mdm2-MdmX inh -52.4 and Gli-Sufu block -56.3.
`CN(C)CCN=Cc1c(O)n(Cc2ccccc2)c(=O)c2ccccc12` gave NR3A LBD binder 0.2, MPTP block 0.1, CSC inhib -2.8, Beta apoptosis 5.8, Mdm2-MdmX inh 8.6 and Gli-Sufu block 8.6.
Screening CCn1c(C)nc2cc(C(=O)NNC(=O)CN(C)S(=O)(=O)c3ccc(NC(C)=O)cc3)ccc21 returned NR3A LBD binder 1.2, MPTP block -0.3, CSC inhib -16.2, Beta apoptosis -6.8, Mdm2-MdmX inh 7.4 and Gli-Sufu block -7.1.
Clc1ccc(-c2nc(N3CCOCC3)nc3ccccc23)cc1 was read as NR3A LBD binder -1.0, MPTP block -0.2, CSC inhib -1.8, Mdm2-MdmX inh 32.6 and Gli-Sufu block -2.0.
Screening CN(Cc1ccc(F)cc1)C(=O)c1ccc(NC(=O)CC2SC(N3CCCC3)=NC2=O)cc1 (stereo not drawn) returned NR3A LBD binder -1.8, MPTP block -0.6, CSC inhib -9.6, Beta apoptosis 1.8, Mdm2-MdmX inh 13.2 and Gli-Sufu block -4.1.
Cc1ccc2nc(-c3ccc(NC(=S)NC(=O)CC(C)C)cc3)sc2c1 was read as NR3A LBD binder -1.4, MPTP block 4.6, CSC inhib 4.9, Beta apoptosis -4.6, Mdm2-MdmX inh -118.4 and Gli-Sufu block -115.5.
`Cc1nc2ccccc2c2oc(C(=O)N3CCN(C4CCCCC4)CC3)cc12` gave NR3A LBD binder 0.5, MPTP block 1.1, CSC inhib 20.5, Beta apoptosis 23.1, Mdm2-MdmX inh 12.6, Gli-Sufu block 54.5, Gli-Sufu confirm 46.1*, Gli cytotox 12.4 and Wnt3a counter -15.2.
O=C(CN1c2cccc3cccc(c23)S1(=O)=O)NCc1ccccc1Cl was read as MPTP block 0.4.
CCO[C@H]1c2c(ccc3ccc(=O)oc23)OC(C)(C)[C@H]1O was read as NR3A LBD binder -1.9, MPTP block -2.3, CSC inhib -13.4, Beta apoptosis 2.2, Mdm2-MdmX inh 11.5 and Gli-Sufu block -1.6.
Screening CC12CCC(=O)C=C1CCC1C2C(O)CC2(C)C(c3csc(N)n3)CCC12 (stereo not drawn) returned NR3A LBD binder 1.2, MPTP block 8.8, Gli-Sufu block 58.9*, Gli-Sufu confirm 61.2*, Gli cytotox 18.2 and Wnt3a counter 31.9*.
Screening COc1cc(Br)cc(/C=N/N(CCO)C2=NS(=O)(=O)c3ccccc32)c1OC returned NR3A LBD binder -3.0, MPTP block 0.0, CSC inhib -12.3, Beta apoptosis 17.1, Mdm2-MdmX inh 20.7, Gli-Sufu block 64.0*, Gli-Sufu confirm 42.1, Gli cytotox 7.3 and Wnt3a counter -12.2.
`CCOC(=O)c1c(C)[nH]c(C(=O)NCC(c2ccco2)N2CCCCC2)c1C` (stereo not drawn) gave NR3A LBD binder 1.9, MPTP block 1.1, CSC inhib -5.0, Beta apoptosis 3.1, Mdm2-MdmX inh 38.1 and Gli-Sufu block 8.2.
CN(C)S(=O)(=O)c1cccc(-c2nn(-c3ccccc3)cc2/C=C(/C#N)C(=O)NCc2ccco2)c1 was read as NR3A LBD binder 15.5*, MPTP block -1.3, CSC inhib -15.6, Beta apoptosis 3.8, Mdm2-MdmX inh 31.3, Gli-Sufu block 82.8*, Gli-Sufu confirm 30.1, Gli cytotox 7.5 and Wnt3a counter 14.5.
Screening COC(=O)N[C@@H]1C[C@H]2[C@@H]3CC[C@H]4C[C@@H](OC)CC[C@]4(C)[C@H]3CC[C@@]12C returned NR3A LBD binder 0.1, MPTP block 0.1, CSC inhib 1.8, Beta apoptosis -6.2, Mdm2-MdmX inh 12.8 and Gli-Sufu block 7.5.
For Cc1ccc(N(C(=O)CNC(=O)c2ccco2)C(C(=O)NC2CCCC2)c2ccncc2)c(C)c1 (stereo not drawn) the results were NR3A LBD binder -0.6, MPTP block 0.1, CSC inhib -5.2, Beta apoptosis 2.0, Mdm2-MdmX inh 6.0 and Gli-Sufu block -7.0.
Cc1ccc(N2C(=O)CC(N3CCN(C4CCc5ccccc5C4)CC3)C2=O)cc1 (stereo not drawn) was read as NR3A LBD binder 5.1, MPTP block -3.8, CSC inhib -15.7, Beta apoptosis -6.5, Mdm2-MdmX inh 3.6, Gli-Sufu block 72.2*, Gli-Sufu confirm 24.2, Gli cytotox 7.9 and Wnt3a counter -20.5.
`Cc1ccc(C2C(C#N)=C(N)N(c3cccnc3)C3=C2C(=O)CCC3)s1` (stereo not drawn) gave NR3A LBD binder 0.2, MPTP block 2.3, CSC inhib -10.9, Beta apoptosis 0.3, Mdm2-MdmX inh -13.3, Gli-Sufu block 60.3*, Gli-Sufu confirm 28.9, Gli cytotox 3.1 and Wnt3a counter -3.7.
`O=C(C[C@H]1C[C@H](C(=O)N2CCCCC2)[C@@]2(CCc3ccccc3)c3[nH]c4ccc(Cl)cc4c3CCN2C1=O)NCCc1ccccn1` gave NR3A LBD binder 3.0, MPTP block -0.8, Mdm2-MdmX inh 25.8 and Gli-Sufu block 13.8.
`CCOc1cc(/C=C2\CCCC(C(=O)C(F)(F)F)=C2O)ccc1O` gave NR3A LBD binder 3.0, MPTP block 5.5, CSC inhib 17.6, Beta apoptosis -7.0, Mdm2-MdmX inh 39.4, Gli-Sufu block 59.0*, Gli-Sufu confirm 7.2, Gli cytotox 0.6 and Wnt3a counter -58.1.
For C=CCn1c(=O)c(C(=O)Nc2ccc(C)cn2)c(O)c2ccccc21 the results were NR3A LBD binder -1.2, MPTP block 3.9, CSC inhib -7.8, Beta apoptosis 45.9, Mdm2-MdmX inh 12.0 and Gli-Sufu block 10.3.
`COc1cc(CNC(C)(C)CO)cc(Br)c1OCc1ccc(Cl)cc1` gave NR3A LBD binder -3.1, MPTP block 12.9, CSC inhib 34.5, Beta apoptosis 1.5, Mdm2-MdmX inh 49.5 and Gli-Sufu block 13.9.
